Results published in PubChem BioAssay AID651558 (National Center for Advancing Translational Sciences (NCATS), 2012).
Hit rate of the full screen: of about 1,200 compounds, about 480 (40%) were called active. Not shown: some 29% with an inconclusive outcome. Calls come from the whole dose curve; as a rule, active = well fitted inhibition curve with a large enough effect; inconclusive = small, poorly fitted or top-dose-only effect; inactive = no such curve, though single readings can be large or run the other way. The list shows a part of the results.

Test: qHTS Assay to Find Inhibitors of Chronic Active B-Cell Receptor Signaling: Hit Validation in Primary Screen; note: nearly all actives have a fitted effect of over 75% in size
Details: ABC-DLBCL IkB-luc/CBR ratio luminescence, 4 h; series mostly up to 46.1 µM; activity change, negative = inhibition: at the top concentration
Summary of the method: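 TMD8 ABC-DLBCL cells carrying doxycycline-inducible IkBa-green luciferase fusion and free red luciferase, 0.5% FBS, dosed 46 uM–3 nM with doxycycline for 4 h at 37C. Green/red luminescence ratio normalized to basal and 10 uM MG-132.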
% is set by controls: 0 for no effect and ±100 for the full control effect; potency is the fitted concentration of half-maximal effect.

Structure (SMILES)	activity change, negative = inhibition	Potency
CCCSc1nc(C)c(C(C)=O)cc1C#N	–	16.4 µM (active)
Cc1ccc(S(=O)(=O)Nc2cccc3ncccc23)s1	–	4.61 µM (active)
S=C(NCc1ccc2[nH]c3c(c2c1)CCCC3)Nc1ccccc1	37.4% (inactive)	–
CCN1C(=O)C(O)(C2COC(C)(C)CC2=O)c2cc(Br)ccc21 (configuration not stated)	–	18.4 µM (active)
COc1ccc(-c2nn(C)c(=O)c3ccccc23)cc1CNS(C)(=O)=O	-7.23% (inactive)	–
COc1cc(C2=NOC(C(=O)NCc3ccc(F)cc3)C2)cc(OC)c1OC (configuration not stated)	–	4.61 µM (active)
COc1ccc2c(c1)C(C)=CC(C)(C)N2S(=O)(=O)c1ccc(NC(C)=O)cc1	–	3.26 µM (active)
COc1cc(Br)cc(/C=C/c2ccc3cccc(O)c3n2)c1O	–	20.6 µM (active)
COc1ccc(N2C(=O)CS/C2=N\C(=S)Nc2ccccc2)cc1	0.626% (inactive)	–
CCCOc1ccccc1C1CC(=O)Nc2cc3c(cc21)OCO3 (configuration not stated)	–	6.51 µM (active)
CCC(C)NC(=O)c1ccccc1NC(=O)c1ccc(CSc2ccccc2)cc1 (configuration not stated)	39.9% (inactive)	–
O=C(O)CCCN1C(=O)/C(=C\c2ccccc2OCc2ccccc2)SC1=S	–	7.31 µM (active)
C=CCn1c(O)c(N=NC(=S)Nc2ccccc2C)c2cc(S(=O)(=O)N3CCOCC3)ccc21	-8.84% (inactive)	–
O=S1(=O)N=C(Nc2nc3c(s2)CCCC3)c2ccccc21	–	7.31 µM (active)
Nc1ncnc2c1ncn2[C@@H]1O[C@H](CNCc2ccc(-c3cc(C(F)(F)F)ccc3Cl)o2)[C@@H](O)[C@H]1O	-19.2% (inactive)	–
CCOc1ccc2nc(N3C(=O)CNC3=S)sc2c1	58.1% (inactive)	–
CCCN1C(=O)C(=O)c2cc(Cl)ccc21	–	18.4 µM (active)
CCn1c(O)c(N=NC(=S)NCC2CCCO2)c2ccccc21 (configuration not stated)	73.4% (inactive)	–
Cc1cccc(-n2c3nc(=O)[nH]c(=O)c-3cc3cc([N+](=O)[O-])ccc32)c1	–	7.31 µM (active)
CCN(C(=O)c1cnc(NC(C)C)cc1C(F)(F)F)c1ccc(Cl)cc1Cl	-22.7% (inactive)	–
COc1ccc(/C=N/NC(=O)c2cc3c(OC)ccc(OC)c3[nH]2)cc1O	–	2.31 µM (active)
O=C(CSc1cc(Cl)ccc1Cl)Nc1ccc(N2CCOCC2)cc1	-12.4% (inactive)	–
CCOC(=O)/C=C/C(=O)OCC(=O)Nc1ccc(OC)c(Cl)c1	-7.12% (inactive)	–
CC1=CC(C)(C)N(S(=O)(=O)c2ccc(C)cc2)c2ccccc21	–	14.6 µM (active)
CC(C)Sc1ccccc1C(=O)Nc1ccc2c(c1)n(C)c(=O)n2C	113% (inactive)	–
COc1ccc([C@H]2CC(=O)C=C(c3ccc(OC)cc3OC)C2)cc1	–	16.4 µM (active)
COc1cccc(N2CCN(C(=O)c3ccc(CS(=O)c4ccc(Cl)cc4)o3)CC2)c1 (configuration not stated)	–	23.1 µM (active)
